Consider 6 compounds from PubChem BioAssay.

In assay [1] the test system is Human papillomavirus type 1a protein E7 (residues 44-93). Briefly: small molecules binding HPV E7 44-93 – biochemical, small-molecule microarray, residues 44-93, 635 nm fluorescence, primary screen (AID 1108).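 Also: E7 fragment applied at 1 µg/mL in TBST for 1 h at 4 C; score combines spot fluorescence with its signal to noise ratio.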 To be noted: fluorescence 635 nm, higher = more signal.
Assay [2] in a line: hepatitis C replication reporter changes, two-sided – Huh7 cells, luciferase reporter, HCV replication inhibitor project, primary screen (AID 1109).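 Also: huh7 hepatoma cells harbouring a luciferase neomycin HCV replicon reporter; luciferase luminescence as measure of HCV replicon replication; test concentration not given here.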 To be noted: Huh7 HCV replicon luciferase reporter, 48 h; higher = more signal. In general terms: In a reporter assay the amount or activity of a reporter protein is the signal.
The target in assay [3] is Left-right determination factor 2 (Homo sapiens) (UniProt O00292). Briefly: small molecules binding LEFTY2 protein – biochemical, small-molecule microarray, 635 nm fluorescence scan, primary screen (AID 1110). To be noted: higher = more signal.
Assay [4] has as its target Calmodulin-1 (Homo sapiens) (UniProt P0DP23). Briefly: small molecules binding calmodulin-1 with EGTA – biochemical, small-molecule microarray, Cy5-labelled CALM1, profiling panel (AID 1111).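 Also: labelled calmodulin applied in Tris saline Tween buffer holding calcium plus EGTA and DTT.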 To be noted: Cy5-CALM1 binding fluorescence, higher = more signal.
Assay [5] shares this target. The experiment in a line: small molecules binding Ca-loaded calmodulin-1 – biochemical, small-molecule microarray, Cy5-labelled CALM1, plus calcium, artefact control for SMM control-protein annotation, profiling panel (AID 1112).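 Also: score merges spot fluorescence with signal to noise from triplicate slides.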 To be noted: Cy5-CALM1 binding fluorescence, higher = more signal.
Assay [6] in a line: probe aWnt5a binding to arrayed compounds – biochemical, biotinylated probe, 635/667 nm fluorescence, primary screen (AID 1113).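 Also: score merges 667 nm fluorescence intensity with signal-to-noise per printed feature.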 To be noted: small-molecule microarray, higher = more signal.
The nature of assay [7]: probe aShh binding to arrayed compounds – biochemical, biotinylated probe, 635/667 nm fluorescence, primary screen (AID 1114).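 Also: probe is biotin-labelled aShh protein from a stem cell growth factor screen; measures binding of labelled protein to compounds printed on the slide; score merges feature fluorescence at 667 nm with signal-to-noise.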 To be noted: small-molecule microarray, higher = more signal.
The nature of assay [8]: probe aNog binding to arrayed compounds – biochemical, biotinylated probe, 635/667 nm fluorescence, primary screen (AID 1115).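 Also: probe is biotinylated aNog protein used at 0.15 µg/mL for 1 h at 4 C; z-score combines 667 nm fluorescence of each spot with its signal to noise.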 To be noted: small-molecule microarray, higher = more signal.
Assay [9] concerns the target Torsin-1A-interacting protein 1 (Homo sapiens) (UniProt Q5JTV8). Briefly: compound microarray binding of lysate hLAP1 – cell lysate, small-molecule microarray, COS7 lysate, 635/667 nm fluorescence, primary screen (AID 1116). To be noted: 635 nm fluorescence, higher = more signal.
In assay [10] the target is Alpha-bungarotoxin (Bungarus multicinctus) (UniProt P60615). The experiment in a line: compounds binding labelled alpha-BTX control protein – biochemical, small-molecule microarray, Alexa647 label, 635/667 nm fluorescence, artefact control for SMM control protein annotation, profiling panel (AID 1117). To be noted: alpha-BTX-A647 binding fluorescence, higher = more signal.

The next assay concerns the target Albumin (Bos taurus) (UniProt P02769). Briefly: compounds binding labelled BSA control protein – biochemical, small-molecule microarray, Alexa647 label, 635/667 nm fluorescence, artefact control for SMM control protein annotation, profiling panel (AID 1118).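 Also: score merges 667 nm emission intensity and signal-to-noise per printed compound spot.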 To be noted: BSA-A647 binding, fluorescence 635 nm, higher = more signal.
Assay [11] can be described thus: probe aXIP binding to arrayed compounds – biochemical, NeuroSMM set, 635/667 nm fluorescence, primary screen (AID 1119).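 Also: probe is the protein aXip251-270 applied at 1 µg/mL to compound-printed slides; binding of probe to printed compounds measured as 667 nm fluorescence plus signal to noise.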 To be noted: small-molecule microarray, higher = more signal, called active from +8 up or from −8 down.
Assay [12] can be described thus: probe aNOTCH3 binding on compound microarray – biochemical, small-molecule microarray, 635/667 nm fluorescence, primary screen (AID 1120).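 Also: probe is a biotin-tagged antibody raised against NOTCH3 rather than NOTCH3 protein; score merges spot fluorescence near 667 nm with spot signal to noise.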 To be noted: higher = more signal.
Assay [13] is described as follows: probe aNOTCH2 binding on compound microarray – biochemical, small-molecule microarray, 635/667 nm fluorescence, primary screen (AID 1121).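 Also: score merges feature fluorescence read at 667 nm with its signal to noise.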 To be noted: higher = more signal.
The target in assay [14] is Carbonic anhydrase 2 (Homo sapiens) (UniProt P00918). Briefly: compounds binding carbonic anhydrase 2 – biochemical, small-molecule microarray, Alexa647-labelled CAII, profiling panel (AID 1122). To be noted: CAII-A647 binding fluorescence, higher = more signal.
Assay [15] in a line: COS7 lysate on small-molecule microarray, probe aHis, 635 nm (AID 1123).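 Also: z-score combines 667nm fluorescence intensity with signal-to-noise per printed compound spot.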 To be noted: COS7 cell lysate, fluorescence, higher = more signal.
Assay [16] can be described thus: probe aLAP1 signal on lysate-treated microarray – cell lysate, small-molecule microarray, COS7 lysate, primary screen (AID 1124).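 Also: lysate comes from COS7 cells expressing LAP1 and is applied at 0.3 µg/mL; score merges spot fluorescence near 667 nm with signal-to-noise over triplicate slides.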 To be noted: probe aLAP1, fluorescence, higher = more signal.
The subject of the next assay is Sam68 (KHDRBS1). Briefly: compounds binding KHDRBS1 protein – biochemical, small-molecule microarray, 635 nm fluorescence, primary screen (AID 1125).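 Also: score merges 667 nm channel intensity with signal to noise over triplicate slides.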 To be noted: higher = more signal.
For assay [17], the system named is Chordin-like protein 2 (CHRDL2). Briefly: compounds binding chordin-like 2 – biochemical, small-molecule microarray, 635 nm fluorescence, primary screen (AID 1126).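 Also: printed compound slides probed with Chrdl2 protein at 4 µg/mL for 1 h at 4 C; score merges 667 nm emission intensity with signal to noise over three replicate slides.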 To be noted: fluorescence 635 nm, higher = more signal.
The target in assay [18] is Concanavalin-A (Canavalia ensiformis) (UniProt P02866). The experiment in a line: compounds binding concanavalin A lectin – biochemical, small-molecule microarray, Alexa647 label, 635 nm, artefact control for SMM control protein annotation, primary screen (AID 1127).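 Also: z combines 667 nm emission intensity with signal-to-noise across three replicate slides.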 To be noted: ConA-A647 binding fluorescence, higher = more signal.

Active and inactive are the calls of the source.

Sequence of Torsin-1A-interacting protein 1 (Homo sapiens) (Q5JTV8 whole entry, looked up): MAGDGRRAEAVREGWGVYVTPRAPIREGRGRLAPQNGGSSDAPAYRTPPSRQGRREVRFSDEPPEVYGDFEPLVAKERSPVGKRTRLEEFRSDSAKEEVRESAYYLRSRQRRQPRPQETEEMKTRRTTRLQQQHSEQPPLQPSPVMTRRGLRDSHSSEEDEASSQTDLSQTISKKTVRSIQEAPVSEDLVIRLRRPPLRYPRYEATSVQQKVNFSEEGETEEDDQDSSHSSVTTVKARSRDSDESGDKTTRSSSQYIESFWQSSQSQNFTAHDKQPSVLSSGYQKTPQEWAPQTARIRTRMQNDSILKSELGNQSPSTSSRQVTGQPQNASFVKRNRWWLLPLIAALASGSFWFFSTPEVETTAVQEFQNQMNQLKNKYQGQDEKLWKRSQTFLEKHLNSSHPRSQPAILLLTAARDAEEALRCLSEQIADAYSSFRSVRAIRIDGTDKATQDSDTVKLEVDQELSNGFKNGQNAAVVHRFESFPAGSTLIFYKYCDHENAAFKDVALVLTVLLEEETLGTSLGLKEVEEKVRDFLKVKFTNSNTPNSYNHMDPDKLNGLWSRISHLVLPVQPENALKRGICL
Sequence of Concanavalin-A (Canavalia ensiformis) (P02866 whole entry, looked up): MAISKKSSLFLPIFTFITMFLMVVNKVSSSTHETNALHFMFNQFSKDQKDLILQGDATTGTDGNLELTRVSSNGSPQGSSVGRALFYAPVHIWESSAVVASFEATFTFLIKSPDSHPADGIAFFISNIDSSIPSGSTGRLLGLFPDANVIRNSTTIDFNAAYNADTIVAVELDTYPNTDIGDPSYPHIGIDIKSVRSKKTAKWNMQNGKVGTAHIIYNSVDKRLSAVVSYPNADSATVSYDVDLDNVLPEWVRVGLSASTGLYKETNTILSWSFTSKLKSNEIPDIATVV
Sequence of Albumin (Bos taurus) (P02769 whole entry, looked up): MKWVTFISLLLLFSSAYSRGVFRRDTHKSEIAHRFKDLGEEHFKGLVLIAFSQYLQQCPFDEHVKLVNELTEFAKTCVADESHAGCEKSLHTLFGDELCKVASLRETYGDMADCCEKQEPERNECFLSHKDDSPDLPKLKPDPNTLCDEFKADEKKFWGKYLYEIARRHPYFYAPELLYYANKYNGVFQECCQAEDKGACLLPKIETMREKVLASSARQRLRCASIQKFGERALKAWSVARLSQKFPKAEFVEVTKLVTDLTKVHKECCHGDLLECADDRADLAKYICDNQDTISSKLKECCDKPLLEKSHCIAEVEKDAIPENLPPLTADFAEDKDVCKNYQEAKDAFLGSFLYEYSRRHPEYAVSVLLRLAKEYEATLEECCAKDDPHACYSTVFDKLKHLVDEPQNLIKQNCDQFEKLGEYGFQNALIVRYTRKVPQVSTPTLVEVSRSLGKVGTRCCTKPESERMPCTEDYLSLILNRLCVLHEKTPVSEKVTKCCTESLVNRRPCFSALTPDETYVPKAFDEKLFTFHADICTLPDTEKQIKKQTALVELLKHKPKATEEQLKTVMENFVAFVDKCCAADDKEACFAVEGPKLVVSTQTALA
Sequence of Alpha-bungarotoxin (Bungarus multicinctus) (P60615 whole entry, looked up): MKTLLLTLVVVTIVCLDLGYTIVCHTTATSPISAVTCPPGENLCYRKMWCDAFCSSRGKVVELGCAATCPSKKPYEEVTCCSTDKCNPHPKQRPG
Sequence of Left-right determination factor 2 (Homo sapiens) (O00292 whole entry, looked up): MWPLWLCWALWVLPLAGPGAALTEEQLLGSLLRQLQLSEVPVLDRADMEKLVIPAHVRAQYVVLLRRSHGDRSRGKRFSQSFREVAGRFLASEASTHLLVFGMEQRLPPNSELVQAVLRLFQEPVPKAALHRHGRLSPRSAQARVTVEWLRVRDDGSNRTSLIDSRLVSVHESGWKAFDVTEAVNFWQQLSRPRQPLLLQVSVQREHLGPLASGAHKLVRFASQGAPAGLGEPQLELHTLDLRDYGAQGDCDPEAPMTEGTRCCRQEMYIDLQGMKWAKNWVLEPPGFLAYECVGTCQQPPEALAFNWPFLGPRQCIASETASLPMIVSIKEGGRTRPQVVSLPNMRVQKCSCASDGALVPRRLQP

For the compound `C=CC[C@H](OC(=O)Nc1ccc(OC)cc1)c1ccc(O)c2ccccc12`, the composite z-score in assay [1] is 1.07; in assay [3] it was 0.848; in assay [4] it was 0.107; in [5] it was -0.636; in assay [6], 0.0511; in assay [7], 0.0469. Further, the composite z-score was 0.241 in [8]; 0.505 in assay [9]; 1.78 in assay [10]; -0.343 in the assay with Albumin (Bos taurus); 0.0539 in assay [12]; -0.124 in assay [13]. Also, the composite z-score is 0.289 in [14]; 0.865 in assay [15]; -0.0938 in assay [16]; 1.3 in the assay on Sam68 (KHDRBS1); 1.18 in assay [17]; 1.09 in assay [18]. In addition, in [2], the z-score is -3.63. Moreover, in assay [11], the composite Z-score was -0.192 (inactive).

Regarding `CC(C)N1CC=CC23O[C@@H]4C=CCOC(=O)[C@@H]4[C@H]2C(=O)N(C(C)CO)[C@@H]3C1=O` (stereo not given in full), the composite z-score is -0.913 in assay [1]; -1.76 in assay [3]; -0.0212 in [4]; -0.123 in assay [5]; -0.196 in [6]; 0.0278 in assay [7]. The composite z-score in [8] was 0.141; in assay [9], -0.606; in assay [10], -0.127; with Albumin (Bos taurus), -0.385; in [12], -0.149; in assay [13], -0.0891. Also, the composite z-score is 0.406 in [14]; 0.0561 in [15]; 1.06 in [16]; -0.876 in the assay on Sam68 (KHDRBS1); -1.03 in assay [17]; 0.261 in assay [18]. In assay [2], this compound had a z-score of 0.187. In addition, in [11], the composite Z-score was 0.365 (inactive).

As for `COc1cc2c(cc1O)C(C)N(Cc1cc3c(cc1Br)OCO3)CC2` (stereo not given), the composite z-score in assay [1] was -1.15; in assay [3] it was -0.407; in [4], 0.0966; in assay [5], 0.201; in assay [6] it was -0.0944; in [7] it was -0.338. Moreover, the composite z-score is -0.252 in assay [8]; 0.208 in assay [9]; -0.0712 in assay [10]; -0.0769 with Albumin (Bos taurus); -0.119 in [12]; -0.0924 in [13]. Moreover, the composite z-score in assay [14] was 0.887; in [15], 0.578; in assay [16], 0.349; with Sam68 (KHDRBS1), -0.309; in assay [17], -0.55; in [18] it was -0.251. This compound also displayed a z-score in assay [2] of -0.0195. The composite Z-score in [11] is 2.1 (inactive).

Regarding `O=c1cccc(-c2ccc(C(F)(F)F)cc2)o1`, the composite z-score in assay [1] was -1.57; in assay [3], -0.534; in assay [4], -0.271; in assay [5], 0.238; in assay [6], -0.0685; in [7], 0.163. Besides, the composite z-score in assay [8] is -0.0446; in [9], -0.333; in assay [10], -0.364; in the assay with Albumin (Bos taurus), -0.309; in [12], -0.122; in assay [13], -0.11. In addition, the composite z-score was -0.14 in assay [14]; -0.89 in assay [15]; 0.0441 in assay [16]; -1.03 in the assay on Sam68 (KHDRBS1); -0.291 in [17]; -0.0038 in assay [18]. In assay [2], this compound displayed a z-score of 0.587. Moreover, in assay [11], the composite Z-score is -0.275 (inactive).

In the case of `COc1ccc(C(O)C2C=CC3C(=O)N(c4ccccc4)C(=O)C3N2Nc2ccccc2)cc1OCc1ccccc1` (stereo not given), the composite z-score was determined as 1.48 in assay [1]; 0.0977 in assay [3]; 0.552 in assay [4]; 0.734 in [5]; 0.165 in assay [6]; 0.123 in assay [7]. Further, the composite z-score in assay [8] is 1.26; in assay [9], 0.618; in assay [10] it was 1.4; with Albumin (Bos taurus), 0.853; in [12], 0.505; in assay [13], -0.0798. The composite z-score in assay [14] is 0.503; in [15], 3.06; in assay [16] it was 0.0392; in the assay on Sam68 (KHDRBS1), 1.31; in [17], -0.356; in [18] it was 1.09. This compound returned a z-score in [2] of -0.412. The composite Z-score in [11] was 0.153 (inactive).

With `COc1c(C)cc(-c2cc3c(c(Cc4ccccc4)n2)[Si](C(C)C)(C(C)C)OC3)cc1C`, the composite z-score in assay [1] is -0.0363; in [3] it was 0.265; in assay [4] it was 0.0153; in assay [5] it was 0.0467; in assay [6] it was -0.096; in assay [7] it was -0.123. The composite z-score in [8] is -0.393; in assay [9], -0.0091; in [10], 0.229; with Albumin (Bos taurus) it was 0.0401; in assay [12], -0.0881; in assay [13] it was -0.0907. For the same compound, the composite z-score is -0.143 in [14]; 0.0246 in assay [15]; -0.269 in assay [16]; 0.0189 in the assay with Sam68 (KHDRBS1); 0.198 in [17]; 0.0652 in assay [18]. The compound further displayed a z-score in assay [2] of -0.637. Moreover, the composite Z-score in assay [11] was -0.014 (inactive).
